Screening results: PubChem BioAssay, National Center for Advancing Translational Sciences (NCATS)
The list is not random: actives were taken first. Their share in the collection is about 17%.
ATXN2 expr inh – inhibitors of ATXN2 expression; HEK-293 ATXN2-luciferase reporter, luminescence, 24 h; Potency, µM (top dose mostly 57 µM), without a hit: at the top dose activity change, negative = inhibition, hits mostly inhibitors; actives 0.72% (n = 360,000); further: on the % scale 0 is the no-effect control and ±100 the full control effect; nearly all actives have a fitted effect of over 55% in size
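qHTS (up to 57 uM final) was run with 24 h compound exposure of reporter cells at 37 °C. Each well was multiplexed: SteadyGlo luminescence measured ATXN2-luciferase expression after a fluorogenic Gly-Phe-AFC viability readout (25 uM final).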
HepG2 viability – HepG2 cytotoxicity, counter-screen for TGF-b inhibitors; AID 588856; Potency, µM (titrated, usually from 46.1 µM), for inactives: top-dose activity change, negative = cytotoxicity, actives largely listed as cytotoxic; HepG2 CAGA-GFP viability, ATP luminescence, 18 h; actives 0.76% (n = 410,000)
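CellTiter-Glo luminescence gave cytotoxicity after 18 hours at 37 degrees C. The cells were HepG2 CAGA-GFP in 1% FBS DMEM, stimulated with 500 pg/mL TGF-beta after compound addition. %Activity was normalised to no-cell wells (complete cell-killing) and DMSO (no toxicity), and curves were fitted and classified.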
DT40 TDP1 no CPT – qHTS for Inhibitors of human tyrosyl-DNA phosphodiesterase 1 (TDP1): qHTS in cells in absence of CPT; DT40 Tdp1-/- hTDP1 cells, no CPT, ATP luminescence, 48 h; Potency, µM (top dose mostly 46.2 µM), inactives show top-dose activity change, negative = growth inhibition, most hits filed as inhibitors; actives 15% (n = 420,000); AID 686978, 2013; further: on the % scale 0 is the no-effect control and ±100 the full control effect; nearly all actives have a fitted effect of over 55% in size
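Growth of hTDP1-complemented DT40 Tdp1-knockout cells is measured by ATP luminescence after at least 48 hr compound exposure at 37 °C, with DMSO substituting for the 20 nM CPT used in the parallel screen.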
TGFb SMAD3 inh – blocks TGF-b signaling. HepG2 CAGA-GFP TGF-b/SMAD3 reporter, GFP fluorescence, 18 h; TGF-beta stimulated, 500 pg/mL final. Potency, µM (series often up to 46.1 µM), for inactives: at the top dose activity, negative = inhibition, most hits filed as inhibitors. actives 1.2% (n = 410,000); further: on the % scale 0 is the no-effect control and ±100 the full control effect; nearly all actives have a fitted effect of over 65% in size
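HEPG2 CAGA-GFP, 1000 cells/well; 2 h settle, 37 C; cpd via pin tool; TGF-b 500 pg/mL final; 18 h, 37 C; GFP imaging ex488/em500-530; %Activity normalised to -TGF-b and +DMSO controls; CRC fit, curve class.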
ATXN viability – reduces viability in counter-screen for ATXN expression inhibitors; S2 cells (HEK-293 line with an ATXN2-luciferase reporter) viability, CellTiter-Fluor protease fluorescence, 24 h; Potency, µM (titrated, usually from 56.7 µM), most hits filed as cytotoxic; actives 0.49% (n = 400,000); AID 651635; further: nearly all actives have a fitted effect of over 40% in size
TDP1 cell CPT – growth inhibition of DT40 Tdp1-/-;hTDP1 cells with camptothecin (screen for TDP1 inhibitors) | actives 12% (n = 420,000) | chicken DT40 Tdp1-/-;hTDP1 cells + 20 nM CPT, ATP luminescence, 48 h | AID 686979 | Potency, µM (titrated, usually from 46.2 µM), without a hit: at the top dose activity change, negative = growth inhibition, hits mostly inhibitors; further: on the % scale 0 is the no-effect control and ±100 the full control effect; nearly all actives have a fitted effect of over 55% in size
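Cell growth measured by CellTiter-Glo luminescence after a minimum 48 h, 37 C compound exposure with 20 nM CPT in Tdp1-knockout DT40 cells stably expressing hTDP1, seeded 400/well; qHTS titration format.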
* hit, by the source's call; i = inactive; u = inconclusive; x = no result shown; [ ] = remark or other dose. The call rests on the fitted dose curve; in most records, active means well fitted curve in the direction sought with a large enough effect; inconclusive means small, poorly fitted or top-dose-only effect, or another doubt; inactive means no such curve, though single readings can be large; an effect the other way counts as inactive or inconclusive. Potency means the concentration at half of the fitted maximal effect.

SMILES	ATXN2 expr inh	HepG2 viability	DT40 TDP1 no CPT	TGFb SMAD3 inh	ATXN viability	TDP1 cell CPT
CSc1nsc2nc(=O)c(/C=C3\C(C)=Nc4ccc(C)cc43)c(N)n12	-5%[11.3 µM]	-32%	u	u	i	16µM*
Cc1cc(-c2ccc(S(=O)(=O)Nc3cc(Cl)ccc3C)s2)on1	x	-30%	2.9µM*	0%	x	4.6µM*
CCOc1cccc(/C=N/Nc2nc(N3CCCC3)nc(N3CCCC3)n2)c1O	x	16%	13µM*	7%	i	16µM*
Cc1nc2cc(NS(=O)(=O)c3c(C)c(C)cc(C)c3C)ccc2s1	-11%	-37%	11µM*	u	u	20µM*
CC1CCc2c(sc3nnn(CC(=O)Nc4ccccc4Cl)c(=O)c23)C1 (stereo unspecified)	-34%	-7%	16µM*	-6%	u	u
CC(=O)c1ccc(NC(=O)CN2C(=O)/C(=C/C(C)=C/c3ccccc3)SC2=S)cc1	-5%	0%	u	-1%	i	-16%
COCCn1nnnc1C(C(C)C)N(Cc1cccnc1)Cc1ccccc1Cl (stereo unspecified)	-8%	-21%	23µM*	0%	i	u
COc1ccccc1NC(=O)CCn1c(=O)c2cccn2c2ccccc21	x	-36%	23µM*	-18%	i	u
O=c1c2ccccc2[nH]c(=S)n1CCCN1CCN(c2ccccc2F)CC1	x	-7%	u	-11%	u	2.9µM*
CCC1C(=O)NCCN1Cc1ccc2c(c1)CN(Cc1cc(OC)ccc1OC)CCO2 (stereo unspecified)	x	x	u	x	i	-6%[9.04 µM]
O=C(Nc1cccc(F)c1)C1CCCN(S(=O)(=O)c2ccc(-n3cnnn3)cc2)C1 (stereo unspecified)	-1%	-14%	-15%	-21%	i	-3%
CCc1c(C(=O)NC2CCCc3ccccc32)[nH]c(C)c1C(C)=O (stereo unspecified)	x	-49%	15µM*	-14%	u	u
O=C(CCc1nnc(Cc2c[nH]c3ccccc23)o1)NCCC1CCCCO1 (stereo unspecified)	x	1%	4%	-10%	i	-12%
Cc1cc(C(=O)CSc2n[nH]c(N)n2)c(C)n1-c1ccc2c(c1)OCO2	6%	-43%	23µM*	u	i	u
Cc1ccc(/C=N/Nc2nc(N3CCCCC3)nc(N3CCCCC3)n2)o1	-15%	-1%	u	17%	i	1%
O=C(CCNC(=O)c1ccc(Br)cc1)Nc1cc(Cl)ccc1-n1cncn1	-24%	-2%	u	3%	i	u
CCS(=O)(=O)Nc1cccc(C2=NN(C(=O)c3ccco3)C(c3ccco3)C2)c1 (stereo unspecified)	-16%	-21%	2.6µM*	-5%	u	4.6µM*
COc1ccc(S(=O)(=O)N(C(=O)C(C)C)c2ccc3oc(=O)sc3c2)cc1	-14%	-42%	16µM*	-30%	i	10µM*
O=S(=O)(Nc1cccc2ccccc12)c1cccc2ccccc12	x	-28%	x	u	x	x
Cn1c(SCC(=O)N2CCOCC2)ncc(C(=O)Nc2ccccc2)c1=O	x	2%	-25%	-3%	x	u
Cc1cc(C)cc(S(=O)(=O)c2cn(C)c3cc(N4CCN(C)CC4)c(F)cc3c2=O)c1	x	-6%	u	0%	i	u
Nc1c(Cl)ncnc1NCCc1ccc(O)cc1	-16%	-20%	5.8µM*	-20%	i	13µM*
COc1ccc(NC(=O)CSCC(=O)N(C)Cc2ccc3c(c2)OCCO3)cc1	10%	4%	-8%	4%	u	-4%
Cc1ccc(S(=O)(=O)c2[nH]c(-c3ccccc3)nc2SCC(N)=O)cc1	11%	-10%	-2%	11%	i	4%
CCC1CCCCN1CCNC(=O)CCS(=O)(=O)c1ccc(Br)cc1 (stereo unspecified)	3%	5%	-12%	0%	i	6%
SMILES	ATXN2 expr inh	HepG2 viability	DT40 TDP1 no CPT	TGFb SMAD3 inh	ATXN viability	TDP1 cell CPT
O=C(NCc1cccnc1)C(=O)NCC1OCCN1S(=O)(=O)c1ccc(Cl)cc1 (stereo unspecified)	5%	-1%	u	3%	i	-11%
COC(=O)[C@@H]1CC2=CC(=O)CC[C@]2(C)[C@@]23O[C@@H]2C[C@@]2(C)[C@H](CC[C@@]24CCC(=O)O4)[C@@H]13	5%	x	x	x	x	x
O=C(NCCc1ccccn1)C1CC12CCN(C(=O)c1ccccc1Cl)CC2 (stereo unspecified)	x	x	6%	x	i	3%
CCOC(=O)[C@]12CCCC=C1N(CCC1=CCCCC1)C(=O)[C@H](CC(=O)N1CCCC1)C2	x	x	2.3µM*	x	x	2.1µM*
CC1CCCCC1NC(=O)COC(=O)COc1ccccc1F (stereo unspecified)	-2%	-1%	4%	14%	i	-6%
Cc1ccccc1S(=O)Cc1ccc(C(=O)NCCN2CCOCC2)o1 (stereo unspecified)	22%	-1%	11%	0%	i	14%
OC1CCN(c2c3c(nc4cc(-c5ccc(F)cc5)nn24)CCC3)CC1	-19%	-2%	u	-10%	i	16µM*
CCOC(=O)c1sc2nc(N3CCOCC3)c3c(c2c1N)CCCC3	-19%	-14%	-19%	-1%	i	u
CCCNC(=O)CNC(=O)c1ccccc1OCC(=O)Nc1ccc(Br)cc1	x	2%	u	-7%	x	-3%
C=CCn1c(N/N=C/c2ccc(O)cc2)nc2ccccc2c1=O	37%	-48%	15µM*	-17%	i	-37%
CC(C)(c1cc(Br)c(O)c(Br)c1)c1cc(Br)c(O)c(Br)c1	0%	-42%	-28%	u	i	30%
C=C[C@@H]1c2cc(C)ccc2N(S(=O)(=O)c2ccc(C)cc2)[C@H](c2ccccc2C(F)(F)F)C1(C#N)C#N	-7%	-3%	u	-8%	i	8.2µM*
Cc1cc(C(=O)CN2C(=O)NC(C)(CC(C)C)C2=O)c(C)n1-c1ccc2c(c1)OCO2 (stereo unspecified)	-5%	-25%	23µM*	-8%	u	u
CN(C)CCCN=c1cc(-c2ccccc2)oc2ccc(Cl)cc12	-21%	-49%	u	u	i	10µM*
CCOC(=O)c1c(NC(=O)COC(=O)/C=C/c2ccco2)sc2c1CC(C)(C)NC2(C)C	-29%	-39%	5.8µM*	u	i	u
